PubChem BioAssay (NCATS)
Results filed as inconclusive are left out. Where a call stands in place of a potency, no number is given. Activity calls are given as the source filed them. The call rests on the fitted dose curve; in most records, active means well fitted inhibition curve with a large enough effect; inconclusive means small, poorly fitted or top-dose-only effect; inactive means flat fitted curve, though single readings scatter.

What follows are molecules tested against Calcium and integrin-binding protein 1 (Homo sapiens) (UniProt Q99828) (assay: Primary qHTS for Identification of Calcium Integrin Binding Protein 1 (CIB1) Competitor (AID 1508620;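 further: GST tagged CIB1 binding a fluorescein labelled alphaIIb integrin peptide tracer; top concentration of the series differs between compounds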)). Settings: CIB1-GST / FITC-alphaIIb peptide fluorescence polarization; series mostly up to 114 µM.
Sequence of Calcium and integrin-binding protein 1 (Homo sapiens) (Q99828 whole entry, looked up): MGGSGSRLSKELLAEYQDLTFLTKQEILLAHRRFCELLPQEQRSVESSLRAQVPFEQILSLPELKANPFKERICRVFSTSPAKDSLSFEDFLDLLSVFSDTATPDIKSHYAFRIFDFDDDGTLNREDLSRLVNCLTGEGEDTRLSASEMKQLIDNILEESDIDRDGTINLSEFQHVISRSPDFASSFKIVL
Method in brief: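 Fluorescence polarization competition: CIB1-GST (1 uM final) preincubated with compound 15 min at room temperature, then FITC-labeled alphaIIb peptide (100 nM final) added for another 15 min. Polarization read at Ex 480/Em 540.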
`Cc1ccc(S(=O)(=O)Nc2ccc(NS(=O)(=O)c3ccc(C)cc3)c3ncccc23)cc1` was tested, and the Potency was “inactive”.
`COc1cccc(CCC(=O)NCCc2nc3ccccc3n2CCOc2ccc(C)cc2)c1` was tested, and the Potency was “inactive”.
`CC(C)(C)c1ccc(NC(=O)c2cccs2)cn1` was tested, and the Potency was “inactive”.
For `O=C1NS(=O)(=O)c2cc3c(cc21)C(=O)NS3(=O)=O`, the Potency was “inactive”.
`COc1cccc(C2=Nn3c(nnc3-c3cc(OC)cc(OC)c3)SC2)c1` was tested, and the Potency was “inactive”.
For `COc1ccc(Nc2nc(C#N)nc(NC3CCCC3)n2)cc1`, the Potency was “inactive”.
`O=C(O)Cc1cc(F)c(S(=O)(=O)N2CCN(S(=O)(=O)c3ccc4c(c3)OCCO4)CC2)cc1F` was tested, and the Potency was “inactive”.
`NC(=O)C1CCN(c2ncc(-c3cccc(N4CCCC4)c3)s2)CC1` was tested, and the Potency was “inactive”.
With `Cn1ncc(-c2nnc(-c3ccccc3)n2CCCn2ccnc2)c1N` the Potency was “inactive”.
With `Cc1ccc(NS(=O)(=O)c2cc3c(cc2Cl)NC(=O)CO3)cc1C` the Potency was “inactive”.
With `O=C(NC1CCCc2c1cnn2-c1ccc(F)cc1F)c1ccccn1` (stereo not given) the Potency was “inactive”.
`O=C(Nc1ccc(Cl)c(Cl)c1)Nc1nc(-c2ccncc2)cs1` was tested, and the Potency was “inactive”.
With `c1ccc2[nH]c(-c3ccc(NCc4ccc5c(c4)OCCO5)cc3)nc2c1` the Potency was “inactive”.
`COc1ccc(C2=Nn3c(nnc3-c3cccc(OC)c3OC)SC2)cc1` was tested, and the Potency was “inactive”.
In the case of `Fc1cnc(-c2ccccc2C(F)F)nc1NCC1CCN(c2cnccn2)C1` (stereo not given), the Potency is reported as “inactive”.
With `Oc1cccc2cc(Nc3ccccc3)cnc12` the Potency was “inactive”.
In the case of `Cc1cc2c(s1)c1cnn(Cc3c(Cl)cccc3Br)c(=O)c1n2C`, the Potency is reported as “inactive”.
`O=C(OCC#CCSc1nnc(-c2ccc3ccccc3c2)o1)c1ccsc1` was tested, and the Potency was “inactive”.
In the case of `O=C(Nc1ccccc1)Nc1nnc(-c2ccncc2)s1`, the Potency is reported as “inactive”.
`Cc1cc(-c2nnc3n2CCCCC3)c(C)n1-c1ccc([N+](=O)[O-])cc1` was tested, and the Potency was “inactive”.
With `Cc1cnc(-c2ccccc2C2COC2)nc1NCc1ccc(-c2cccnc2)cc1` the Potency was “inactive”.
For `O=C1CCCC2=C1C(c1[nH]ncc1Cl)N=C(Nc1ccn[nH]1)N2` (stereo not given), the Potency was “inactive”.
With `CCOc1ccc(CCNC(=O)c2cc3sccc3n2Cc2ccncc2)cc1OCC` the Potency was “inactive”.
With `FC(F)(F)c1ccccc1-c1nc(NCc2ccc(Cl)c(Cl)c2)c2ccccc2n1` the Potency was “inactive”.
`COc1ccc(C2Nc3ccccc3C(=O)N2CC(C)(C)C)cc1COc1ccc(NC(C)=O)cc1` (stereo not given) was tested, and the Potency was “inactive”.
`O=S(=O)(c1ccc2c(c1)OCCO2)N1CCN(S(=O)(=O)c2ccccc2Cl)CC1` was tested, and the Potency was “inactive”.
In the case of `CC(C)(Nc1nc(-c2ccccc2C(F)(F)F)nc2ccccc12)c1ccc(-c2cccc(C(F)(F)F)c2)cc1`, the Potency is reported as “inactive”.
In the case of `O=S(=O)(NC1CCN(S(=O)(=O)c2ccc3c(c2)OCCO3)CC1)c1c(F)cccc1F`, the Potency is reported as “inactive”.
`Cc1cc(NS(=O)(=O)CCNC(=O)Cc2ccc(Cl)c(Cl)c2)no1` was tested, and the Potency was “inactive”.
For `CCC(Nc1ncnc2ccc(-c3c(C)noc3C)cc12)c1ccccc1` (stereo not given), the Potency was “inactive”.
`O=C1c2ccccc2C(=O)N1Cc1ccncc1` was tested, and the Potency was “inactive”.
With `COc1ccc(C2Nc3ccccc3C(=O)N2Cc2ccco2)cc1COc1ccc(NC(C)=O)cc1` (stereo not given) the Potency was “inactive”.
`Cc1ccc(OCCn2c(CCNC(=O)c3ccc(Br)o3)nc3ccccc32)cc1` was tested, and the Potency was “inactive”.
`COC/C=C/c1cc(F)c(S(=O)(=O)N2CCN(S(=O)(=O)c3ccc4c(c3)OCCO4)CC2)cc1F` was tested, and the Potency was “inactive”.
With `O=C(O)c1ccc2c(c1)C(=O)N([C@H](Cc1ccc(O)cc1)C(=O)O)C2=O` the Potency was “inactive”.
For `O=C(/C=C/c1cccc(Cl)c1)Nc1cccc([S+](=O)([O-])Nc2ccccc2F)c1`, the Potency was “inactive”.
With `CC(C)(C)OC(=O)NCCOCCOCCOc1ccc(-c2no[n+]([O-])c2C#N)cc1` the Potency was “inactive”.
For `Nc1ccc2c(=O)n3nc(Nc4ccc5c(c4)CCC5)sc3nc2c1`, the Potency was “inactive”.
For `Cc1csc(CNc2ncnc3ccc(-c4cccnc4)cc23)c1`, the Potency was “inactive”.
`Cc1ccc(OCCn2c(CCNC(=O)c3cccc4[nH]ccc34)nc3ccccc32)cc1` was tested, and the Potency was “inactive”.
